Rows were chosen to be rich in hits. Some 9.4% of all compounds tested hit in one or more screens of this group.
ELG1 repair inh: inhibitors of ELG1-dependent DNA repair in HEK293T cells | HEK293T ELG1-luciferase reporter, luminescence, 16 h; DNA damage induced by 5-fluorouridine | Potency, µM (series often up to 46.1 µM), for the others: at the top dose activity change, negative = inhibition, most hits filed as inhibitors | 330,000 compounds, 2.3% hits; also: % is scaled to controls: 0 for no effect and ±100 for the full control effect; nearly all actives have a fitted effect of over 55% in size
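Cells (2,000 per well) received 5-fluorouridine plus test compound or DMSO and were incubated 16 hr at 37 °C, 5% CO2. Luciferase activity was read by luminescence 30 min after ONE-Glo addition; signal suppression marked inhibition of damage-induced ELG1 function.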
ELG1 genotoxic: genotoxicity induction in ELG1-luciferase HEK293T cells; HEK293T ELG1-luciferase reporter, luminescence, 16 h; Potency, µM (doses to about 46 µM), for inactives: at the top dose activity change, positive = activation, hits mostly activators; 330,000 compounds, 1.3% hits; AID 504466; also: % of control where 0% means no effect; nearly all actives have a fitted effect of over 60% in size
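HEK293T cells expressing luciferase-tagged ELG1 were exposed to compound or DMSO vehicle for 16 hr at 37 °C and 5% CO2. Luciferase activity was then measured with ONE-Glo after 30 min at room temperature.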
SMN2 splice enh: SMN2 splice variant enhancement; HEK293 SMN2-luciferase splicing reporter, luminescence, 30-36 h; Potency, µM (titrated, usually from 46.1 µM), without a hit: at the top dose activity change, positive = activation, actives largely listed as activators; 210,000 compounds, 2.8% hits; AID 1458; also: % of control where 0% means no effect; nearly all actives have a fitted effect of over 55% in size
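HEK293 cells carry an SMN2 […]–luciferase reporter in which exon 7 inclusion puts luciferase in frame. Cells were plated 10-12 h before compound addition, then incubated 30-36 h at 37C. ONE-Glo luminescence was read; sodium butyrate at 4.5 mM final served as control.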
FLuc counter: counter-screen for miR-21 project: firefly luciferase inhibitors or activators | 360,000 compounds, 6.9% hits | AID 588342 | P08659 | purified FLuc, Km substrates, luminescence inhibition | Potency, µM (top dose mostly 57.5 µM), for the others: top-dose activity change, negative = inhibition, usual class: inhibitors;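 also: plate controls were vehicle for no effect and reference inhibitor for full effect; nearly all actives have a fitted effect of over 55% in size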
Target sequence (P08659 whole entry, looked up): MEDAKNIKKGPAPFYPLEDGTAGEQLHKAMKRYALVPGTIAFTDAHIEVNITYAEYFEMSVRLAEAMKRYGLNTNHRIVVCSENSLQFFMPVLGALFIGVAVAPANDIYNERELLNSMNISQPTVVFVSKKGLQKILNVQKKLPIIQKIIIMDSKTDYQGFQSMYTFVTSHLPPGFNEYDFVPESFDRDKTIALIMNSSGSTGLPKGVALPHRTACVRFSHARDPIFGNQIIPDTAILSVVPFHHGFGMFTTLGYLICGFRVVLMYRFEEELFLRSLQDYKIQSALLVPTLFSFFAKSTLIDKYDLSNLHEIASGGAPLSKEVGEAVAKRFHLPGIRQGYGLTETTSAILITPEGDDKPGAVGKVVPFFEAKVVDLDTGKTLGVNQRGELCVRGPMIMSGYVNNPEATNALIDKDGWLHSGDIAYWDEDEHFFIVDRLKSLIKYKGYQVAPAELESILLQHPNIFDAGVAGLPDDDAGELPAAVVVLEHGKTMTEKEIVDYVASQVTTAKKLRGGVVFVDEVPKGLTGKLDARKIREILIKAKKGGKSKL
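Purified P. pyralis luciferase, 10 nM final, with Km-level 10 uM D-luciferin and 10 uM ATP in 50 mM Tris acetate pH 7.5, 10 mM Mg acetate, 0.01% Tween-20, 0.05% BSA; 6-point qHTS titration about 60 µM downward; luminescence read.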
NPC1 prom act: activators of NPC1 promoter | Huh7 NPC1 promoter luciferase reporter, 24 h | Potency, µM (highest dose often 9.22 µM), inactives show at the top dose activation, actives largely listed as activators | 320,000 compounds, 2.4% hits; also: % of control where 0% means no effect; nearly all actives have a fitted effect of over 60% in size
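Quantitative HTS used a cell-based reporter: Huh7 cells stably bearing the NPC1 promoter upstream of luciferase were treated with compounds for 24 h, and promoter activation was read as luminescence.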
Rab9 prom act: activates the Rab9 promoter; AID 485297; Potency, µM (titrated, usually from 9.22 µM), inactives show at the highest dose activation, negative = inhibition, actives largely listed as activators; 320,000 compounds, 2.8% hits; Huh7 Rab9 promoter-luciferase reporter, luminescence, 24 h; also: % of control where 0% means no effect; nearly all actives have a fitted effect of over 60% in size
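Steps: seed 1500 Huh7 Rab9-luc cells per well, rest 2 h at 37 °C; add compound in DMSO; incubate 24 h; add luciferase reagent, 10 min ambient; read luminescence.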
An asterisk follows results filed as active; ? = inconclusive; . = no result given; ! = not active in a repeat; [ ] = remark or other dose. Calls follow the shape of the dose curve; as a rule, active = well fitted curve in the direction sought with a large enough effect; inconclusive = small, poorly fitted or top-dose-only effect, or another doubt; inactive = no such curve, though single readings can be large; an effect the other way counts as inactive or inconclusive. Potency is read from the fitted curve at half-maximal effect.

SMILES | ELG1 repair inh | ELG1 genotoxic | SMN2 splice enh | FLuc counter | NPC1 prom act | Rab9 prom act
COc1cccc(CCNC(=O)c2cnc3sc(N4CCOCC4)nn3c2=O)c1 | . | . | 16% | 4% | . | .
COc1ccc(-c2n[nH]c3c2cnc2ccc(F)cc23)cc1 | . | . | . | 4% | . | .
COc1cccc(NC(=O)CCc2nnc3n(CC(C)C)c(=O)c4ccccc4n23)c1 | . | . | -1% | 4% | . | .
CCOc1ccc(NC(=O)Cn2c(=O)n(CC(=O)NCc3ccccc3Cl)c(=O)c3sccc32)cc1 | . | . | -4% | -4% | . | .
Cc1ccccc1OCCCn1c(-c2ccc(Cl)cc2)nc2ccccc2c1=O | . | . | -7% | -5% | . | .
NC(=O)CSc1ncc2c(n1)-c1ccccc1N(Cc1cccc(F)c1)S2(=O)=O | . | . | . | -2% | . | .
CCn1c(-c2cc(-c3ccc(OC(C)C)cc3)nc3ccccc23)n[nH]c1=S | ? | 2% | 23% | 0.6µM* | ? | ?
Cc1ccccc1Cn1cc(NC(=O)c2cc(C3CC3)on2)cn1 | ? | -11% | . | 19µM* | ? | ?
Cc1ccc(C)c(NC(=O)c2nnn(Cc3ccc(F)cc3Cl)c2N)c1 | . | . | -36% | 7% | . | .
COC(=O)c1cc(-c2ccc(Br)cc2)on1 | 3% | 1% | -2% | 8.5µM* | -1% | 1%
Cc1ccc(SCc2cn3cc(Cl)ccc3n2)cc1 | ? | 21% | . | 13µM* | ? | ?
O=Nc1ccc(Nc2ccccc2)cc1 | . | . | 3% | . | . | .
Cc1cccc(Nc2ncc3c(n2)CC(c2ccco2)CC3=O)c1 (centres undefined) | -11% | 0% | 10% | 2% | -2% | 0%
O=C(COC(=O)c1ccco1)c1ccc(Cl)cc1 | 17% | 18% | . | 1.7µM* | -1% | -6%
COc1cc2c(cc1OC)C(C)N(C(=O)c1cc3c(C)cc(C)cc3[nH]1)CC2 (centres undefined) | 16µM* | -22% | . | 2% | -15% | -9%
N=c1c(C(=O)NCC2CCCO2)cc2c(=O)n3ccccc3nc2n1CCCO (centres undefined) | . | . | -16% | 6% | . | .
Cc1ccc(O)c(NC(=O)c2noc3c2CCCCC3)c1 | ? | ? | 4µM*! | 4.8µM* | 2.8µM* | ?
NC1=N[C@H](c2ccc(Cl)cc2)N(c2ccc(S(=O)(=O)Nc3ncccn3)cc2)C(N)=N1 | . | . | -11%[9.22 µM] | . | . | .
COc1ccc(Cc2nc3ccc(C(=O)NCCc4ccc(OC)c(OC)c4)cc3o2)cc1 | . | . | . | 1% | . | .
COc1ccc2nc(/N=C/c3cccc(OC)c3O)sc2c1 | ? | ? | . | 0.95µM* | 26% | ?
O=C(C1CCN(S(=O)(=O)c2cccnc2)CC1)N1CCN(c2ccc(Cl)cc2)CC1 | 2.9µM* | -6% | . | 1% | -10% | -22%
Cc1noc(C)c1COC(=O)c1cccc(S(=O)(=O)N2CCCCCC2)c1 | 5.8µM* | -11% | -89% | -1% | -9% | -31%
COc1ccc(/C=C2\SC(=Nc3ccccc3OC)NC2=O)cc1 | -21% | -1% | . | 5.4µM* | -26% | 4%
Cc1ccc(NC(=O)Cn2nc(C)c3nn(-c4ccc(Cl)cc4)c(C)c3c2=O)cc1C | . | . | . | -5% | . | .
O=C(/C=C/c1ccc2c(c1)OCO2)Nc1nc(-c2ccc(F)cc2F)cs1 | -17% | 8% | -82% | 1% | -7% | -12%
SMILES | ELG1 repair inh | ELG1 genotoxic | SMN2 splice enh | FLuc counter | NPC1 prom act | Rab9 prom act
CCc1ccc(OCC(=O)N/N=C2\CC(=O)c3ccccc32)cc1 | ? | -2% | -4% | 12µM* | 14% | 13%
O=C(c1ccc(F)cc1F)N1CCCN(c2nc(-c3ccccc3)ns2)CC1 | 4% | -4% | . | 3% | 0% | 0%
CCOc1ccc(S(=O)(=O)/N=C(\N)c2ccccc2)cc1 | 23µM* | -10% | . | 6% | 1% | -8%
CCN(Cc1ccccc1)C(=O)CN1C(=O)COc2ccc(S(=O)(=O)N3CCOCC3)cc21 | . | . | . | -2% | . | .
Cc1nc(-n2nc(C)c(Cc3ccccc3Cl)c2C)sc1C(=O)N1CCCCC1C (centres undefined) | . | . | . | -1% | . | .
O=C(Nc1ccc(CN2CCOCC2)cc1)c1ccc(Br)o1 | ? | ? | . | 19µM* | 3.2µM* | ?
O=S(=O)(Cc1cc(Sc2ccc(Cl)cc2)nc(-c2ccccc2)n1)c1ccccc1 | -1% | -2% | -4% | 0% | -6% | 0%
Cc1ccc(-c2nnc3c4ccccc4c(C)nn23)cc1NC(=O)c1ccccc1Cl | . | . | 5% | 1% | . | .
Cc1c(C(=O)N2CCCCC2)oc2ccc(Br)cc12 | ? | ? | . | 21µM* | ? | ?
O=C(CCSc1ccccc1)NC1CCCC1 | ? | ? | 21% | 15µM* | 3% | 1%
COc1ccccc1C(=O)Nc1nnc(S(=O)(=O)N2CCCCCC2)s1 | 15% | -1% | . | 11µM*! | -2% | -1%
Cc1ccc(C#N)cc1 | . | . | 5% | . | . | .
CCOc1cc2[nH]c(=O)n(CCCC(=O)N3CCN(c4ccc(OC)cc4)CC3)c(=O)c2cc1OCC | . | . | . | 3% | . | .
O=C(NCCc1csc(-c2ccc(F)cc2)n1)c1c(F)cccc1Cl | . | . | . | -19% | . | .
CCOC(=O)COc1ccccc1C(=O)c1cnn(-c2ccccc2)c1 | 22% | ? | . | 11µM* | ? | ?
O=C(/C=C\N1CCOCC1)c1ccc(Br)cc1 | ? | ? | . | 15µM* | ? | ?
Cc1ccccc1Cn1cc(S(=O)(=O)c2ccc(Cl)cc2)c(=O)c2cc3c(cc21)OCO3 | . | . | -12% | 0% | . | .
Cc1cc(C(=O)CN2C(=O)NC3(CCCCC3)C2=O)c(C)n1Cc1ccco1 | ? | 6.5µM* | 11µM* | 7.6µM* | 2.2µM* | 1.4µM*
Cc1nc(SCC(=O)Nc2ccccc2Cl)cc(-c2ccccc2)n1 | . | . | . | -15% | . | .

Compound activity: PubChem, National Center for Advancing Translational Sciences (NCATS)
